# Experimental data as given in PubChem BioAssay AID720697 (Broad Institute, 2013).
# Potency and affinity values are given separately. Results filed as inconclusive are left out. Unmarked numbers belong to inactive results.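 How the source made its calls: active means signal loss with fitted half-maximal concentration at or below twice the top valid tested dose in every test run; inconclusive means runs disagree, flat 30 to 70% signal loss, or poor fit; inactive means all runs flat, opposite direction, or potency beyond limit.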
# Assay: general mammalian cell viability loss – inhibitor set, cherry-pick, set 2, cytotoxicity control for miR-122 modulator project, dose response (AID 720697);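 further: 0% = median of neutral control wells and -100% = MG132 positive control wells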
# Conditions: HEK293T viability, CellTiter-Glo luminescence, 48 h; series mostly up to 26 µM; activity change, negative = cytotoxicity: at the top concentration
row,Compound,"activity change, negative = cytotoxicity"
1,Cc1ccc(S(=O)(=O)NCCCNS(C)(=O)=O)cc1,-34.2%
2,C[C@H](NC(=O)C[C@H]1CC[C@@H]2[C@@H](COc3ccc(NS(=O)(=O)c4ccc(Cl)cc4)cc3C(=O)N2C)O1)c1ccccc1,77.1%
3,Cc1ccccc1NCN1C(=O)C2C3C=CC(C3)C2C1=O (centres undefined),58%
4,C[C@@H]1CN([C@H](C)CO)S(=O)(=O)c2ccc(C3=CCCC3)cc2O[C@@H]1CN(C)C(=O)C1CCOCC1,95.3%
5,C/C=C/c1ccc([C@H]2[C@@H](CO)N(Cc3ccccn3)[C@H]2CNC(=O)CC)cc1,144%
6,CN(C)CCCNC(=O)C[C@@H]1CC[C@@H]2[C@@H](COc3ccc(NC(=O)NC4CCCC4)cc3C(=O)N2C)O1,65.9% [at 23.5 µM]
7,CN1CCN(C(=O)C[C@H]2CC[C@@H]3[C@H](COc4ccc(NC(=O)c5cccs5)cc4C(=O)N3C)O2)CC1,39.4%
8,CC(=O)c1ccc(Nc2nc3ccc(C)cc3n3cnnc23)cc1,52.6%
9,CN(C[C@H]1N[C@@H](CO)[C@@H]1c1ccc(C2=CCCC2)cc1)C(=O)c1ccc(F)cc1,110% [at 23.5 µM]
10,CCCC(=O)Nc1ccc2c(c1)C(=O)N(C)[C@@H]1CC[C@H](CC(=O)N3CCc4ccccc4C3)O[C@H]1CO2,83.8%
11,CN1C(=O)c2cc(NC(=O)c3cccs3)ccc2OC[C@@H]2O[C@H](CC(=O)NCCN3CCCCC3)CC[C@H]21,61.8%
12,CN(C)CCNc1ncnc2c1sc1nc(N3CCOCC3)c3c(c12)CC(C)(C)SC3,-130%
13,CN1C(=O)c2cc(NC(=O)c3ccc(C(F)(F)F)cc3)ccc2OC[C@H]2O[C@H](CC(=O)NCc3ccc4c(c3)OCO4)CC[C@@H]21,-12.6%
14,CC(=O)N1[C@H](CO)[C@@H](c2ccccc2)[C@H]1CN(C)C(=O)CN1CCOCC1,36.2%
15,COC(=O)C[C@H]1CC[C@@H]2[C@@H](COc3ccc(NC(=O)Nc4ccc(Cl)cc4)cc3C(=O)N2C)O1,128%
16,CNC(=O)C[C@@H]1CC[C@@H]2[C@@H](COc3ccc(NC(=O)Cc4cccs4)cc3C(=O)N2C)O1,40.2%
17,c1cnc(N2CCN(Cc3c[nH]c4ccccc34)CC2)nc1,6.09%
18,CCC(=O)Nc1ccc2c(c1)C(=O)N(C)[C@@H]1CC[C@H](CC(=O)NCCN3CCCCC3)O[C@H]1CO2,126%
19,C/C=C/c1ccc([C@H]2[C@@H](CO)N(C(=O)COC)[C@H]2CNC(=O)CC)cc1,-19.9%
20,C[C@@H]1CN([C@@H](C)CO)S(=O)(=O)c2ccc(C#Cc3ccncc3)cc2O[C@@H]1CN(C)C(=O)C1CCOCC1,123%

row,Compound,"activity change, negative = cytotoxicity"
1,COc1ccc(-c2nc(NC(=O)CSc3nnc(C)s3)ns2)cc1,23.7%
2,CO[C@H]1CN(C)C(=O)c2cc(NC(=O)c3cccc(Oc4ccccc4)c3)ccc2OC[C@@H](C)NC[C@H]1C,14.2%
3,c1ccc(-c2nnc3n2CCCC3)cc1,47.8%
4,Cc1ccc(-c2noc(CCC(=O)Nc3ccccc3C)n2)cc1,75.7%
5,COc1ccc(S(=O)(=O)Nc2cccc3c2O[C@H](CN(C)CC2CCCCC2)[C@@H](C)CN([C@H](C)CO)C3=O)cc1,94.8%
6,Cc1cc(C)nc(NS(=O)(=O)c2ccc(NC(=S)NC(=O)C3CCCC3)cc2)n1,-3.73%
7,COCC(=O)Nc1ccc2c(c1)C(=O)N(C)[C@H]1CC[C@@H](CC(=O)NC3CCCC3)O[C@H]1CO2,12.9%
8,O=C(C1CCCCC1)N1C[C@@H]2[C@H](c3ccccc31)[C@H](CO)N2Cc1ccccc1Cl,-29.8% [at 23.5 µM]
9,CN1C(=O)c2cc(NS(=O)(=O)c3cccc(F)c3)ccc2OC[C@H]2O[C@@H](CC(=O)NCCN3CCCCC3)CC[C@H]21,133% [at 23.5 µM]
10,C/C=C/c1ccc([C@@H]2[C@H](CO)N(Cc3ccccn3)[C@H]2CNC(=O)CC)cc1,82.8%
11,CN1C(=O)c2cc(NC(=O)Nc3ccccc3F)ccc2OC[C@@H]2O[C@@H](CC(=O)NCc3ccc(-c4ccccc4)cc3)CC[C@H]21,129%
12,C[C@@H]1CN([C@H](C)CO)S(=O)(=O)c2ccc(C3=CCCCC3)cc2O[C@@H]1CN(C)C(=O)Cc1ccncc1,23.5%
13,CN(C)CCNc1ncnc2c1sc1nc(-c3ccccc3)c3c(c12)CCCC3,-127%
14,C/C=C/c1ccc([C@@H]2[C@H](CO)N[C@H]2CN(CC)C(=O)CN2CCOCC2)cc1,47%
15,O=C(COC(=O)c1ccccc1)Nc1cc(Cl)ccc1Oc1ccccc1,99%
16,C[C@@H]1CN([C@@H](C)CO)S(=O)(=O)c2ccc(C#CC3(O)CCCC3)cc2O[C@@H]1CN(C)C(=O)c1cccnc1,68.5%
17,COc1ccc(S(=O)(=O)Nc2ccc3c(c2)CC(=O)N([C@@H](C)CO)C[C@@H](C)[C@H](CN(C)Cc2ccc(-c4ccccc4)cc2)O3)cc1,-43.3%
18,Cc1cccc(NC(=O)Nc2ccc3c(c2)C(=O)N(C)[C@@H]2CC[C@H](CC(=O)NCc4ccccc4Cl)O[C@H]2CO3)c1,128%
19,CC#CCCCC(=O)Nc1ccccc1C(=O)O,81.9%
